Test results taken from the supplement of paper PMC11732987, “Enantioselective OTUD7B fragment discovery through chemoproteomics screening and high-throughput optimisation” (Communications Chemistry, 2025).

How the values were obtained:
Assay in all cases: log2 ratio of Biotin-Ahx-Ub-VS probe labelling (fragment/DMSO); higher = less target engagement (more negative = stronger competition), active = hit call of the paper (q ≤ 0.05, log2 ratio ≤ -1)
Details in all cases: compound concentration: 200 uM; treatment time: 3 h
USP34 = USP34 (UniProt Q70CQ2)
Chain of USP34 (Q70CQ2 whole entry, the tested form may be a part): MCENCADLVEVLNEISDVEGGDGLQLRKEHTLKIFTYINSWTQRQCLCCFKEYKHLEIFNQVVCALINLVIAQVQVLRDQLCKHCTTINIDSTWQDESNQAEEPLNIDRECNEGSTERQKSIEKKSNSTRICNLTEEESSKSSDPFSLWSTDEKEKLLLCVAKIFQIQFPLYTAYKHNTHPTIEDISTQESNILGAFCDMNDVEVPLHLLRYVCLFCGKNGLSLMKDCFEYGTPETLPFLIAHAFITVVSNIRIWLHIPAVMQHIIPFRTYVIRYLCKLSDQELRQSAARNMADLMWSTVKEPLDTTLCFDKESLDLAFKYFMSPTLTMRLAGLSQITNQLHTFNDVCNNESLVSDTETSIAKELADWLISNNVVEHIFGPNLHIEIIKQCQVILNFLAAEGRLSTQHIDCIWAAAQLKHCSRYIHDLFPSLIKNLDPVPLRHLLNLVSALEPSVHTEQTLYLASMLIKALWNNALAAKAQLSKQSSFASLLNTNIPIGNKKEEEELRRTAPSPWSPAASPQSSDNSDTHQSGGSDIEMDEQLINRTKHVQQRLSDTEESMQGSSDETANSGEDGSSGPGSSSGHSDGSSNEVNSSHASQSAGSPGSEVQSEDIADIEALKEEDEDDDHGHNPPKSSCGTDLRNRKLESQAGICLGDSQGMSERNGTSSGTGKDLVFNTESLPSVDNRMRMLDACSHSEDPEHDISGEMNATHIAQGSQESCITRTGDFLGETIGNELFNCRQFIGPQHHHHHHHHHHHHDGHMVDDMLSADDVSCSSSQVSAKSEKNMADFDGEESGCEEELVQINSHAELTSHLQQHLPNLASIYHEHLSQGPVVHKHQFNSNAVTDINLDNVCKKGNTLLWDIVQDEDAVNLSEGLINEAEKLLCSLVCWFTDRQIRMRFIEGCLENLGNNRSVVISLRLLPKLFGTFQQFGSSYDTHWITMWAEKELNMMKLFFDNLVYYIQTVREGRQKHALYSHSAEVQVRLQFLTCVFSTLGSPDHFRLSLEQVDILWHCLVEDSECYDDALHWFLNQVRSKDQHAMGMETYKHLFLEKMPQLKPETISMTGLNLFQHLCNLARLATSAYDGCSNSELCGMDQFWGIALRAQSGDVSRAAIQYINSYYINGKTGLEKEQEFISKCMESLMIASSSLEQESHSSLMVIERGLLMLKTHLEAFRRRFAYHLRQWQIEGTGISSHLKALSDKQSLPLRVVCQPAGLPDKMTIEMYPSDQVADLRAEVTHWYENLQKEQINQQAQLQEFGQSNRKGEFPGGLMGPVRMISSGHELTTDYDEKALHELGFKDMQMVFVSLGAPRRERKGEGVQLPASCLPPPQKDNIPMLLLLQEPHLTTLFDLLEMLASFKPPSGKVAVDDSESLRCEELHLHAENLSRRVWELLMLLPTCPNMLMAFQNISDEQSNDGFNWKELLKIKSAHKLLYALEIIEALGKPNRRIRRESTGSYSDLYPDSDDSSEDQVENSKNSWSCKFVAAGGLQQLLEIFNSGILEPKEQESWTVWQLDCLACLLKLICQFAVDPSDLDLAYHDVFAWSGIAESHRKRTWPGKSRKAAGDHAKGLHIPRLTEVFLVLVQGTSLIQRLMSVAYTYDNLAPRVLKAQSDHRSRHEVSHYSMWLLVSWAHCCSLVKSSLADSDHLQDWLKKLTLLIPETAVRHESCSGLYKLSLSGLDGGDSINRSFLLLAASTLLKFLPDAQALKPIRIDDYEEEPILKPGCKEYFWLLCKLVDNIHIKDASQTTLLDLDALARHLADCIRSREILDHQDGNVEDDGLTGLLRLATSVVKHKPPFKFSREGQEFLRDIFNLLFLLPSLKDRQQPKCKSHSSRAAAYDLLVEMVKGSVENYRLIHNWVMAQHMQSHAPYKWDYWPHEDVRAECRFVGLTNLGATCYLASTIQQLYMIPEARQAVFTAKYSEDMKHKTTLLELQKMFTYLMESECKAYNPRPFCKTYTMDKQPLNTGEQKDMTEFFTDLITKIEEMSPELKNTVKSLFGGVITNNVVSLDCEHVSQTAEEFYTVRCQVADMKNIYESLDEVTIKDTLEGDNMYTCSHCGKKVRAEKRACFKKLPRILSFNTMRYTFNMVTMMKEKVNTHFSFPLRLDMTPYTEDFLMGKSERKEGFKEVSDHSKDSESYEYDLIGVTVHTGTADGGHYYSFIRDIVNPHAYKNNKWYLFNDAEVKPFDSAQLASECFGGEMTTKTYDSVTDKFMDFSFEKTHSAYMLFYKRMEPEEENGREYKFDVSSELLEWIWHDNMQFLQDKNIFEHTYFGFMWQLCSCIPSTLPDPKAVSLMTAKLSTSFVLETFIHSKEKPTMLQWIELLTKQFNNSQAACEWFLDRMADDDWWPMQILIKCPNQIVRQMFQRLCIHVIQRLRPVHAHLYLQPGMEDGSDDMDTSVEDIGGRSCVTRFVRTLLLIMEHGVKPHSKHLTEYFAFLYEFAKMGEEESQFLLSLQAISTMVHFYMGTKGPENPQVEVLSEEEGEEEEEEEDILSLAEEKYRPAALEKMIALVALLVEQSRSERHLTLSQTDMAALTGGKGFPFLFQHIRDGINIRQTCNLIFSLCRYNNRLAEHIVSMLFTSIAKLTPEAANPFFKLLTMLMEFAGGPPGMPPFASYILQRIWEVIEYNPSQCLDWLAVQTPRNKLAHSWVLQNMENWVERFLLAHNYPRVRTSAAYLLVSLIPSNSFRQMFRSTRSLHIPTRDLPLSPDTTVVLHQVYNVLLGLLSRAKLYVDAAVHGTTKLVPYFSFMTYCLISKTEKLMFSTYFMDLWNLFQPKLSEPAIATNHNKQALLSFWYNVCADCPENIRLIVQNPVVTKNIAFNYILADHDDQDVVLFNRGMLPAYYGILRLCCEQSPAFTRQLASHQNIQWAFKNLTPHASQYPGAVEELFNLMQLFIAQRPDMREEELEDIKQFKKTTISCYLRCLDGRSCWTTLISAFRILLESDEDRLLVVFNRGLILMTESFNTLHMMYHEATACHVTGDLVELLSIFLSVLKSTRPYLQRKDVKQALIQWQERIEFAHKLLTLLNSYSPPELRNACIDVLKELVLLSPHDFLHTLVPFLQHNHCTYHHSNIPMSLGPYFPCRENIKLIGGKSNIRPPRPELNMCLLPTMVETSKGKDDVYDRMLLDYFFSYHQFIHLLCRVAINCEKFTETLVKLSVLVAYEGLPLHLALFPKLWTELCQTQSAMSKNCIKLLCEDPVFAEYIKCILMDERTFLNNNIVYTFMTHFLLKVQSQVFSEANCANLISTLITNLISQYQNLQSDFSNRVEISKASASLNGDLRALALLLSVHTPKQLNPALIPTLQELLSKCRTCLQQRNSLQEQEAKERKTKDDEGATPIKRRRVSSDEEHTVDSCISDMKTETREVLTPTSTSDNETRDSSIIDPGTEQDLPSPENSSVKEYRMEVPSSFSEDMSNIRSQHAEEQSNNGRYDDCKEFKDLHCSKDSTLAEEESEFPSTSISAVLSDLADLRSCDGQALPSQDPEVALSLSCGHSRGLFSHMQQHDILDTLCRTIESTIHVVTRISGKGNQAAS
Procedure, shortened: (§1)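 HEK293T lysate in Tris/CHAPS/IGEPAL buffer with protease inhibitors (495 µg per sample) was given fragment at 200 µM or vehicle for 3 h, in triplicate. It then received Biotin-Ahx-Ub-VS at 0.5 µM final for 1 h. Labelled DUBs were NeutrAvidin-enriched, digested with LysC and trypsin, and run by diaPASEF LC-MS/MS. Values are average log2 fragment/vehicle ratios by unpaired t-test on global-median-normalised Spectronaut quantities of proteins with ≥2 unique peptides.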

USP36 = biological target: T1, USP36 (UniProt Q9P275)
T1 sequence (whole entry): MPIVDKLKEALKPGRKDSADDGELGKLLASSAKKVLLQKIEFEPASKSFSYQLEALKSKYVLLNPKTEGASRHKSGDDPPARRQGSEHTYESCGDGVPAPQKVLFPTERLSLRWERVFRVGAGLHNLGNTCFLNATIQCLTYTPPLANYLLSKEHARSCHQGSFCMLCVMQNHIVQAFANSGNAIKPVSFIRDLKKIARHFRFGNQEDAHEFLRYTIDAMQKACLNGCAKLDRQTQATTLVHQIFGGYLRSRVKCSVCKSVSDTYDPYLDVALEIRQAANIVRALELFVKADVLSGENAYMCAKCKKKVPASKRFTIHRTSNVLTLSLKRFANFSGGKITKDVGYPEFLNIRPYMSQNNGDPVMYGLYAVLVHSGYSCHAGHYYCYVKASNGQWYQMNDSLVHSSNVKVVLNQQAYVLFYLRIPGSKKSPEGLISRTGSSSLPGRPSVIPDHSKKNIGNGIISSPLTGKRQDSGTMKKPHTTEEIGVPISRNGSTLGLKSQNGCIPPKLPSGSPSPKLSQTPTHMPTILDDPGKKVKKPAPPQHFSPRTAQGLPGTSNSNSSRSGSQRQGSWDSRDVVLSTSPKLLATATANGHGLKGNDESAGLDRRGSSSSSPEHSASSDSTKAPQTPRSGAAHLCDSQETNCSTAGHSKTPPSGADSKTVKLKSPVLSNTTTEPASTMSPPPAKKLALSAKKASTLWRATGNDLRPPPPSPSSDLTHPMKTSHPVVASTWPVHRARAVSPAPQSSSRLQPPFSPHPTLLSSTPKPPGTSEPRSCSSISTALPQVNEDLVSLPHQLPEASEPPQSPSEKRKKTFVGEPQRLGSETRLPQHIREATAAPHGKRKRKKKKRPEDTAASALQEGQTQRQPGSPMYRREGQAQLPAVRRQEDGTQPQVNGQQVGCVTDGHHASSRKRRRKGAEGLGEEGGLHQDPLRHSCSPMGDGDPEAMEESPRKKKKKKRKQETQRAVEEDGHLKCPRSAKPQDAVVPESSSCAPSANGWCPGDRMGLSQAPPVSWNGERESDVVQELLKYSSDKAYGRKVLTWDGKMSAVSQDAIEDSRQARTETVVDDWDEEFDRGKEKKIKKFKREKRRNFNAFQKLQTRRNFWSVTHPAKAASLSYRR
Procedure, shortened: as §1

USP38 = biological target: T2, USP38 (UniProt Q8NB14)
T2 sequence (whole entry): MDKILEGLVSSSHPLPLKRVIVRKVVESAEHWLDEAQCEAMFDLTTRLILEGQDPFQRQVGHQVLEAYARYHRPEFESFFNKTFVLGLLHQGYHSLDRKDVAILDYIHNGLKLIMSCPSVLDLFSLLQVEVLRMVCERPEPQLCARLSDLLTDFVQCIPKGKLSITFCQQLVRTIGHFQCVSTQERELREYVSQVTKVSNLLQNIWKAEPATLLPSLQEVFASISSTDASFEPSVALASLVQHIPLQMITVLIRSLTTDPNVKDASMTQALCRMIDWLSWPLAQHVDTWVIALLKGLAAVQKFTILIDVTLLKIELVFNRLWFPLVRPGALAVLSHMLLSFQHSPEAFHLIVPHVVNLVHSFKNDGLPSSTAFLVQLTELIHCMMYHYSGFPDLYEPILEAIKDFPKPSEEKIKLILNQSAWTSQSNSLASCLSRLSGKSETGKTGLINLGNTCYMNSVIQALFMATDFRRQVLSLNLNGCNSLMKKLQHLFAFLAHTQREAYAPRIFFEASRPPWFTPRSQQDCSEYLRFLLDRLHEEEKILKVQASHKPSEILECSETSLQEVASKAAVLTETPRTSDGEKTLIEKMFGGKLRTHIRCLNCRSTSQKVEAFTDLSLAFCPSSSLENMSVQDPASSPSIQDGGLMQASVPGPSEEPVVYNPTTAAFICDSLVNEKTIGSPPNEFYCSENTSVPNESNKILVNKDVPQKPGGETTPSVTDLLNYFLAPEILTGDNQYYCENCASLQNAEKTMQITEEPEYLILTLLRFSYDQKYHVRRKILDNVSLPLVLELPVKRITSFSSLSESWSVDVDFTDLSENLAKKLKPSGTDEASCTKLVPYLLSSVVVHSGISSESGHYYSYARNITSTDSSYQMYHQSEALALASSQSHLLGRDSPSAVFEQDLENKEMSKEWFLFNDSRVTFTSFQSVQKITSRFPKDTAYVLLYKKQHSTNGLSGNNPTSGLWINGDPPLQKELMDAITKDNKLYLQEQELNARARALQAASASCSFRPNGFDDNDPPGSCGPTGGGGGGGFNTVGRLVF
Procedure, shortened: as §1

USP39 = biological target: T3, USP39 (UniProt Q53GS9)
T3 sequence (whole entry): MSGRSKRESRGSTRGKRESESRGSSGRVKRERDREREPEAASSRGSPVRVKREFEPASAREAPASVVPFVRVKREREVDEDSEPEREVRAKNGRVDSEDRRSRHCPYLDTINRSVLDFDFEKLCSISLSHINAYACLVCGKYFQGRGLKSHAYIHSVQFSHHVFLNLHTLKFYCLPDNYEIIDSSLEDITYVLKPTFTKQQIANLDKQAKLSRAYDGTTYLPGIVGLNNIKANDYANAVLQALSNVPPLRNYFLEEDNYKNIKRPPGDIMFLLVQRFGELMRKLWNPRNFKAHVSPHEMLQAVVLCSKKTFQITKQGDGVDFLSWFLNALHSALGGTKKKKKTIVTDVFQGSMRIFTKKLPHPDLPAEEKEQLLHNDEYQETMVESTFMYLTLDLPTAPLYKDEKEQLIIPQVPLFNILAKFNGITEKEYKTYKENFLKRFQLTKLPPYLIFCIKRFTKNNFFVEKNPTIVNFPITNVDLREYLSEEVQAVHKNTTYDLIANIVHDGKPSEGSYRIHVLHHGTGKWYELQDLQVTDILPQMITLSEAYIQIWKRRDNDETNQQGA
Procedure, shortened: as §1

USP4 = biological target: T4, USP4 (UniProt Q13107)
T4 sequence (whole entry): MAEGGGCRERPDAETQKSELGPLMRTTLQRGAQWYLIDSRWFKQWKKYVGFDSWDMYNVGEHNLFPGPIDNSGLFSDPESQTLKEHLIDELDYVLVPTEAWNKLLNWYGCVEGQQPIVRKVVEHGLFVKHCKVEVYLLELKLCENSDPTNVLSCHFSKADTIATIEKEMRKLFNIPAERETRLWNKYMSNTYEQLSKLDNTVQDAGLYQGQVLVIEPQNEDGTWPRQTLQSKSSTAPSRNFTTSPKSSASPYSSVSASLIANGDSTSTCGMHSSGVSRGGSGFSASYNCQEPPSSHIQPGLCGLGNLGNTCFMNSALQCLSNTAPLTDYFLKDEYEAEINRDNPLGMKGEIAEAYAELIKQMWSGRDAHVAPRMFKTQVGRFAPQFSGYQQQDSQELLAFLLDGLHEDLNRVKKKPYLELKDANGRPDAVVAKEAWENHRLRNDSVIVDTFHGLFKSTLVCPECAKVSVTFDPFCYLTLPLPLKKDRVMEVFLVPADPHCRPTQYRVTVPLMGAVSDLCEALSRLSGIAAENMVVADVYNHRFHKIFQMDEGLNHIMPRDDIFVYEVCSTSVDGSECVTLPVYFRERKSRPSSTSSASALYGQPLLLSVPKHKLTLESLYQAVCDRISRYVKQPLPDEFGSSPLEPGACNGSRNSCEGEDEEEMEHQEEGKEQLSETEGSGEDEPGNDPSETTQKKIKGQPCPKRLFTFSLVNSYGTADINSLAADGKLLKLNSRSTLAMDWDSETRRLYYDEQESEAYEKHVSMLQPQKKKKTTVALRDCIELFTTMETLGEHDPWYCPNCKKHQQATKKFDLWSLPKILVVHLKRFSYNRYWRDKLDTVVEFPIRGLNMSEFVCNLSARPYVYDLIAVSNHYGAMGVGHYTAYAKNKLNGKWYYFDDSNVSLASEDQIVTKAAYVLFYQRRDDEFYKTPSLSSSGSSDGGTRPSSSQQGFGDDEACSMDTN
Procedure, shortened: as §1

Measured: log2 ratio of Biotin-Ahx-Ub-VS probe labelling

O=C(CCl)NCC(=O)N1CCCC1
inactive: USP34 0.0366 | USP36 -0.0373 | USP38 0.115 | USP39 0.319 | USP4 -0.0182
